Screening data from PubChem BioAssay.
Rows were chosen to be rich in hits. Some 7.6% of all compounds tested hit in one or more screens of this group.
Gal4-VP16 FLuc: VP16 counterscreen qHTS for inhibitors of ROR gamma transcriptional activity; Drosophila S2 Gal4-VP16 UAS-luciferase, luminescence, 20 h; 3.5% of 310,000 active; Potency, µM (titrated, usually from 53.6 µM), usual class: inhibitors;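 also: Gal4-VP16 expression switched on by copper sulfate through the metallothionein promoter; nearly all actives have a fitted effect of over 50% in size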
Giardia killer: Small Molecules that selectively kill Giardia lamblia: qHTS. activity change, % at 7.66 µM, hits read low. 0.15% of 340,000 active. Giardia lamblia trophozoite viability; in the data active = activity change below about -80%; inconclusive = between about -30% and that limit;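 also: parasites exposed to compound for two days anaerobically before the ATP read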
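Anaerobic 48 hrs incubation at 37 deg C of 100 trophozoites/well with test compounds; ATPLite 1-Step luminescence, 15-30 min RT, reports cellular ATP as viability.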
p53 reactivator: qHTS assay for re-activators of p53 using a Luc reporter; H1299 p53-A138V BP100-luciferase reporter, luminescence, 24 h; Potency, µM (highest dose often 92.2 µM), actives largely listed as activators; 0.063% of 320,000 active; AID 504706, 2011; also: nearly all actives have a fitted effect of over 45% in size
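H1299 (p53-null), stable ts p53-A138V + BP100-Luc; 1000 cells/well, Opti-MEM/10% FBS; cpd 4 pt, 1:5; 24 h, 37 deg C, 5% CO2; detection reagent 10 min RT; luminescence.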
BRCA1 expr up: qHTS Assay to Identify Small Molecule Activators of BRCA1 Expression; Potency, µM (doses to about 46.1 µM), most hits filed as activators; 1.1% of 380,000 active; AID 624202, 2012; MCF7-BRCA1-FFLuc reporter, luminescence, 48 h; response scale: scaled: vehicle 0%, 10 µM genistein 100%; also: nearly all actives have a fitted effect of over 80% in size
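Using MCF7 cells harboring a BRCA1 firefly luciferase reporter, plated 2 h before compound pinning, the screen measured luminescence after 48 h incubation. Responses were normalized to DMSO and 10 microM genistein, then fitted for concentration-effect.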
RORgamma inh: qHTS for inhibitors of ROR gamma transcriptional activity. Drosophila S2 Gal4-RORgamma UAS-luciferase reporter, 20 h. AID 2551, 2010. 5.4% of 310,000 active. Potency, µM (series often up to 53.6 µM), actives largely listed as inhibitors; also: nearly all actives have a fitted effect of over 60% in size
Target sequence (P51450 whole entry, looked up, the tested form may be a part): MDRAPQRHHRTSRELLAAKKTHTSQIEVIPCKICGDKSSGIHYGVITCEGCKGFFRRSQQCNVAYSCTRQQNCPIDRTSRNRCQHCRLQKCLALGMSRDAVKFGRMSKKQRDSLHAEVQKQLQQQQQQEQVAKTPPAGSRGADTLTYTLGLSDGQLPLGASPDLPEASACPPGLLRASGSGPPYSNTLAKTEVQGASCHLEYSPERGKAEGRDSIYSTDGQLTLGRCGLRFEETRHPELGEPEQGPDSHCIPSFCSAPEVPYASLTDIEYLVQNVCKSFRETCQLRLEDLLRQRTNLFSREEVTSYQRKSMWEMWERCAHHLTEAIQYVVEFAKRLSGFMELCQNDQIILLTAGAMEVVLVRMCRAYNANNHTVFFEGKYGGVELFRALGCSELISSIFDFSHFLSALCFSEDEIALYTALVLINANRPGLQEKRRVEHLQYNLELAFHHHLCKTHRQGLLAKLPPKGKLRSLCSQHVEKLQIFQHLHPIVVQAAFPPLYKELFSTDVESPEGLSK
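A Gal4/UAS one-hybrid system in insect cells: metallothionein-promoter Gal4–ROR gamma fusion plus Photinus luciferase reporter. Copper sulfate 700 uM final, 20 hr ambient incubation, luminescent detection after 10 min with reagent.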
ELG1 DNA repair: qHTS screen for small molecules that inhibit ELG1-dependent DNA repair in human embryonic kidney (HEK293T) cells expressing luciferase-tagged ELG1 | Potency, µM (highest dose often 46.1 µM), most hits filed as inhibitors | 2.3% of 330,000 active | HEK293T ELG1-luciferase reporter, luminescence, 16 h; DNA damage induced by 5-fluorouridine | AID 504467, 2011; also: nearly all actives have a fitted effect of over 55% in size
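Reporter activity after DNA damage by 5-fluorouridine is monitored. Compound-treated cells incubate 16 hr at 37 °C, then ONE-Glo is added for 30 min before luminescence reading.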
Of the large screens only hits and unclear results are named; the others gave an inactive call. Unless noted, calls follow the shape of the dose curve; as a rule, active = well fitted curve in the direction sought with a large enough effect; inconclusive = small, poorly fitted or top-dose-only effect, or another doubt; inactive = no such curve, though single readings can be large; an effect the other way counts as inactive or inconclusive.

Cc1nn2c(NCCCn3ccnc3)cc(C(C)C)nc2c1-c1ccccc1	RORgamma inh inconclusive
Cc1ccc(C(=O)NC(=S)Nc2ccc(N3CCOCC3)cc2)c(C)c1	Gal4-VP16 FLuc 25.1µM, RORgamma inh 2.51µM
O=C(Nc1nccs1)c1cc(S(=O)(=O)N2CCCCC2)ccc1Cl	none
CCCn1c(=S)[nH]c2cc(C(=O)N3CCc4ccccc43)ccc2c1=O	Gal4-VP16 FLuc 3.5µM, RORgamma inh 2.8µM
O=C(CNC(=S)N(Cc1ccccc1)Cc1ccccc1F)NCCc1ccccc1	RORgamma inh 13µM, ELG1 DNA repair inconclusive
O=C(CNC(=O)c1ccc(Br)o1)NC1CCCCCC1	ELG1 DNA repair inconclusive (no result: Gal4-VP16 FLuc, RORgamma inh)
C=C(C)CNC(=S)N=Nc1c(O)[nH]c2ccc([N+](=O)[O-])cc12	Gal4-VP16 FLuc 13µM, RORgamma inh 2.5µM, ELG1 DNA repair inconclusive
CC(=NC1CCCC1)c1c(C)[nH]n(-c2nc3ccccc3s2)c1=O	Gal4-VP16 FLuc inconclusive, p53 reactivator inconclusive, RORgamma inh 3.5µM, ELG1 DNA repair inconclusive
CCCCc1nnc(NC(=O)c2cccc(S(=O)(=O)N3CCN(C)CC3)c2)s1	none
CCC1=NN(C(=O)c2cccnc2)C(O)(C(F)(F)F)C1 (configuration not stated)	Gal4-VP16 FLuc inconclusive, RORgamma inh 11µM
CC(C)(C)c1ccc(O)c(/C=N\O)c1	Gal4-VP16 FLuc inconclusive, p53 reactivator inconclusive, RORgamma inh 11µM, ELG1 DNA repair inconclusive
COc1ccc(C(=O)n2cc(C(C)=O)c3ccccc32)cc1	none
Oc1ccc(/C=N/n2c(-c3ccccc3)n[nH]c2=S)cc1	RORgamma inh inconclusive
O=C(NC1CCCCCC1)C(=S)N1CCOCC1	none
COc1ccc(NC(=S)Nc2ccccc2F)c(OC)c1	RORgamma inh 11µM
CCn1c(CNc2ccc(C)cc2C)nnc1SCC(=O)N1CCCc2ccccc21	ELG1 DNA repair inconclusive
Cc1ccc(S(=O)(=O)NC(C)C(c2cccs2)N2CCN(c3ccccc3)CC2)cc1 (configuration not stated)	ELG1 DNA repair inconclusive
CCC(=O)NC(=S)Nc1ccc(N2CCOCC2)cc1	BRCA1 expr up inconclusive, ELG1 DNA repair inconclusive
CCOc1ccc(-c2cc(C(=O)NN=C3CCN(C)CC3)[nH]n2)cc1	Gal4-VP16 FLuc inconclusive, BRCA1 expr up inconclusive, RORgamma inh inconclusive, ELG1 DNA repair inconclusive
Cc1ccc(NC(=O)Cc2nnc(SCC(=O)c3ccc(Br)cc3)n2C)cc1Cl	none (no result: Giardia killer, BRCA1 expr up)
COc1ccc(C2=NN(C3=NN=C(N)Cc4ncnn43)C(O)(C(F)(F)F)C2)cc1 (configuration not stated)	Gal4-VP16 FLuc 11.2µM, RORgamma inh 8.91µM
COc1ccccc1C1=NN(C2=NN=C(N)Cc3ncnn32)C(O)(C(F)(F)F)C1 (configuration not stated)	RORgamma inh inconclusive
OC(CNCc1ccc(Cl)cc1)(c1ccccc1)c1ccc(F)cc1 (configuration not stated)	Gal4-VP16 FLuc 11µM, RORgamma inh inconclusive
N#Cc1cc(-c2ccc(Cl)cc2)cnc1Sc1ccc(F)cc1	none
O=C(CCC(=O)N1CCSc2ccccc21)NCc1ccc(Cl)cc1	none (no result: p53 reactivator)
COc1nc(-c2cnccn2)sc1C	none
CCN(Cc1nc2ccccc2c(=O)[nH]1)Cc1nc2cc(OC)c(OC)cc2c(=O)[nH]1	Gal4-VP16 FLuc 2.2µM, RORgamma inh 1.3µM, ELG1 DNA repair inconclusive
O=C(C1CCCN(S(=O)(=O)c2cc(Cl)ccc2Cl)C1)N1CCCC1 (configuration not stated)	ELG1 DNA repair inconclusive
O=C1N[C@@H](c2ccccc2)COC(=O)[C@H](Cc2ccc(F)cc2)CC/C=C/C[C@H]1CC(=O)N(CCO)Cc1ccccc1	ELG1 DNA repair inconclusive (no result: Gal4-VP16 FLuc, RORgamma inh)
CCOc1ccc(N/C=C\C(=O)c2ccc3c(c2)OCO3)cc1	BRCA1 expr up 4.5µM (no result: Gal4-VP16 FLuc, p53 reactivator, RORgamma inh, ELG1 DNA repair)
Cc1occc1C(=O)O/N=C(\N)c1ccccc1	Gal4-VP16 FLuc 10µM, RORgamma inh inconclusive, ELG1 DNA repair inconclusive
COCCN(C(=S)Nc1c(C)cc(C)cc1C)C(C)c1cccnc1 (configuration not stated)	RORgamma inh inconclusive
CCC1Oc2ccc(C)cc2N(CC(=O)N(Cc2cccnc2)Cc2ccc(C)o2)C1=O (configuration not stated)	Gal4-VP16 FLuc inconclusive, RORgamma inh 14.1µM
COc1ccc(NC(=S)NC2CCCC2)c(OC)c1	Gal4-VP16 FLuc inconclusive, RORgamma inh 6.31µM, ELG1 DNA repair inconclusive (no result: p53 reactivator)
O=C1NC[C@H](c2ccccc2)OC(=O)[C@H](Cc2ccc(F)cc2)CC/C=C/C[C@@H]1CC(=O)N(CCO)Cc1ccccc1	ELG1 DNA repair 11.6µM (no result: Gal4-VP16 FLuc, RORgamma inh)
COC(=O)c1cccc2c1-c1ccccc1/C2=N/O	Gal4-VP16 FLuc inconclusive, RORgamma inh 14µM, ELG1 DNA repair inconclusive
COc1ccc(-n2c(=S)[nH]c3cc(C(=O)NCc4ccco4)ccc3c2=O)c(OC)c1	RORgamma inh inconclusive
Cc1noc(C)c1C(=O)N1CCC2(CCN(C(=O)NC(C)C)CC2)CC1	none (no result: Giardia killer, p53 reactivator, BRCA1 expr up, ELG1 DNA repair)
CN(C)CCCN(C(=O)c1ccc(S(=O)(=O)N2CCOCC2)cc1)c1nc2ccc(F)cc2s1	ELG1 DNA repair inconclusive
CCn1c(C)nc2cc(C(=O)N/N=C(\C)c3ccc(OC)cc3O)ccc21	Gal4-VP16 FLuc 2.8µM, RORgamma inh 1µM, ELG1 DNA repair 7.3µM
Cc1ccc(NC(=S)Nc2ccc3[nH]c(=O)[nH]c3c2)cc1	RORgamma inh 10µM
COCC1CCN(C(=O)c2cc(COc3ccc4ncccc4c3)on2)CC1	Gal4-VP16 FLuc 6.3µM, RORgamma inh inconclusive, ELG1 DNA repair inconclusive
CCCc1c(C(=O)NNc2ccc(C)cc2)cnn1-c1ccccc1	ELG1 DNA repair 7.3µM
